# Screening data deposited in PubChem by National Center for Advancing Translational Sciences (NCATS).
# HCV inh: qHTS Assay for Inhibitors of Hepatitis C Virus (HCV); 340,000 tested, 3.4% active; Huh7.5.1 HCVcc-Cre infection, luciferase reporter, 44 h; Potency, µM (series often up to 41.8 µM), inactives show at the highest dose activity change, negative = inhibition, actives largely listed as inhibitors; AID 651820, 2012; active = well fitted inhibition curve with a large enough effect; inconclusive = small, poorly fitted or top-dose-only effect, or another doubt; inactive = no such curve, though single readings can be large or run the other way; note: potency is the fitted concentration of half-maximal effect
#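 1,000 cells/well; 4 h culture; + compound; + HCVcc-Cre (~0.5 moi); 44 h; luciferase substrate, RT 15 min; read 15 sec.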
# Marburg entry inh: qHTS for inhibitors of binding or entry into cells for Marburg Virus; Marburg virus pseudotyped entry inhibition, cell reporter; Potency, µM (doses to about 37.8 µM), inactives show at the highest dose activity change, negative = inhibition, most hits filed as inhibitors; 300,000 tested, 1.8% active; calls by dose curve; tested in HEK293 cells; note: potency is the fitted concentration of half-maximal effect
# FMDV inh: High Throughput Screening for Foot and Mouth Disease Virus Antivirals; FMDV antiviral cell-based qHTS; Potency, µM (highest dose often 57.9 µM), for the others: at the top dose activity change, negative = inhibition, most hits filed as inhibitors; 410,000 tested, 1.2% active; calls by dose curve; tested in HEK293T cells; note: read-out not given here; potency is the fitted concentration of half-maximal effect; nearly all actives have a fitted effect of over 45% in size
# Lassa entry inh: qHTS for Inhibitors of binding or entry into cells for Lassa Virus. Lassa virus pseudotype entry inhibition, cell reporter. 300,000 tested, 1.2% active. Potency, µM (titrated, usually from 37.9 µM), for inactives: top-dose activity change, negative = inhibition, usual class: inhibitors; calls by dose curve; tested in HEK293 cells; note: potency is the fitted concentration of half-maximal effect; nearly all actives have a fitted effect of over 50% in size
# HCMV antiviral: qHTS Assay for inhibitors of the human cytomegalovirus (HCMV); HFF cells, HCMV-luciferase reporter, 72 h; hits give low values; AID 1259415, 2018; activity change, negative = inhibition, % at 57.5 µM; 410,000 tested, 4.5% active; in the data active = activity change below about -60%; inconclusive = no clear call, values can overlap the other calls; inactive = above about -39%
#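 HFF cells seeded 16 h at 37C, treated with compounds, infected with luciferase-reporter HCMV at MOI 1 PFU/cell; luciferase read at 72 h post infection, normalized to buffer-only and Salinomycin controls.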
# * = called active by the depositor; ? = inconclusive; nt = no result shown; ! = a repeat was not active; [ ] = dose if it differs, or a comment. A selection: hits, their analogues and other compounds. The true share with any hit is near 7.9%. % is set by controls: 0 for no effect and ±100 for the full control effect.
SMILES,HCV inh,Marburg entry inh,FMDV inh,Lassa entry inh,HCMV antiviral
CCCC(=O)N1CCC2(CC1)CN(C(=O)Nc1cccc(F)c1)[C@H](CO)c1c2c2ccc(OC)cc2n1C,nt,nt,nt,nt,-21
Cc1cc(N2CCCC2)c(F)cc1/C=C\[N+](=O)[O-],5%,-11%[46.1 µM],22µM*,?,-4
O=C1c2cccc3cc([N+](=O)[O-])cc(c23)C(=O)N1CC1CCCO1 (stereo not drawn),?,-2%,-21%,-4%,-63*
COc1cccc(C(=O)Nc2cccc(OCc3cc(=O)n4cc(C)ccc4n3)c2)c1,nt,nt,-1%,0%[46.1 µM],-28
CCn1cc(CN2CCOc3ccc(C(O)C4CCCCC4)cc3C2)c(C)n1 (stereo not drawn),nt,nt,-20%,nt,nt
Cc1ccc(/C=C/c2nc3ccccc3[nH]2)o1,13%,?,-49%,?,110
COc1cccc(OCC(Cn2c(C)nc3ccccc32)OC(C)=O)c1 (stereo not drawn),?,?,-23%,?,-70*
CCOc1cc(-c2c(C#N)c(N)nc3c2CCc2ccccc2-3)ccc1O,?,?,?,?,-19
Cc1nn(C)c2c1c(C(F)(F)F)cc(=O)n2CC(=O)NCCC(C)C,nt,nt,-14%,-3%[46.1 µM],-3
COCCCn1c(=N)c(C(=O)NCc2cccnc2)cc2c(=O)n3cc(C)ccc3nc21,nt,-2%[46.1 µM],5%,-1%[46.1 µM],9
O=C(Nc1ccc(CN2CCOCC2)cc1)c1cc2ccccn2n1,2%,?,-66%,6.5µM*,70
O=C(CCN1C(=O)/C(=C/c2ccccc2Cl)SC1=S)N1CCCC1,?,-15%[46.1 µM],?,0%,-21
Cc1ccc(N2C(=O)CC(NNc3nc4ccccc4s3)C2=O)cc1C (stereo not drawn),29%,-6%,-19%,-5%,-79*
Cc1ccc(C(=O)NC2CCCc3c2cnn3-c2ccc(F)cc2F)cn1 (stereo not drawn),nt,nt,nt,nt,-86*
CN1CCN(c2nc(NCc3ccco3)nc(N)c2[N+](=O)[O-])CC1,22%,1%[46.1 µM],1%,10%,6
CCCc1cc(C(=O)Nc2ccc(C(=O)c3ccc(C)cc3)cc2)n(C)n1,10µM*,?,-29%,?,-24
COC(=O)c1cccc(Nc2c3c(nc4ccccc24)CCC3)c1,3.2µM*,?,?,?,-20
COc1ccc(C)c2sc(NC(=O)c3ccc(S(=O)(=O)N(C)C)cc3)nc12,nt,nt,5%,7%[46.1 µM],3
Cc1ccsc1CN(Cc1ccco1)c1cnc(S(C)(=O)=O)nc1C(=O)Nc1ccc(Cl)cc1,nt,?,-18%,-21%[46.1 µM],7
COc1cc(NS(=O)(=O)c2ccc(C)c(C)c2)c(OC)cc1Cl,-9%,?,-2%,-26%,-69*
CCN(CC)CCNc1ncnc2c1sc1nc(N3CCCC3)c3c(c12)CC(C)(C)OC3,2µM*,?,?,?,-25
Cc1cc2nc(-c3ccc(NC(=O)c4ccc(OCC(C)C)cc4)cc3)oc2cc1C,nt,nt,6%,14%[46.1 µM],15
Cc1cc(C(=O)Nc2nc(-c3ccccn3)cs2)ccc1[N+](=O)[O-],11µM*,?,3%,?,-72*
N/C(=N\OC(=O)CC1CCCCC1)c1ccccn1,6%,2%,nt,?,-60*
c1ccc(-c2nc(NCc3ccco3)c3ccccc3n2)nc1,?,?,?,?,-102*
SMILES,HCV inh,Marburg entry inh,FMDV inh,Lassa entry inh,HCMV antiviral
Cc1ccc(-c2c(C)n3c4c(=O)n(C)c(=O)n(C)c4nc3n2CCO)cc1,nt,nt,18µM*,?,?
CCC(=O)Oc1c(Sc2ccc(Cl)cc2)c(C)nn1-c1ccccc1,nt,20%[46.1 µM],-20%,16%[46.1 µM],-94*
CC(C)(C)NC(=O)COC(=O)c1snc(C(=O)NC2CCCCC2)c1N,7.1µM*,-13%,?,?,?
N#Cc1ccc(OCC(O)CN2CCN(c3ncc(C(F)(F)F)cc3Cl)CC2)cc1 (stereo not drawn),?,?,-29%,?,-72*
CCOc1ccc(-n2c(SCC(=O)Nc3cccc(Cl)c3)nc3c(oc4ccccc43)c2=O)cc1,nt,-22%[46.1 µM],-1%,?,23
O=C(CNc1cccc(S(=O)(=O)N2CCCC2)c1)Nc1cccc(F)c1,-7%,?,-23%,2%,-6
COc1ccc(-c2cn3ccccc3n2)cc1,5%,nt,-23%,nt,22
COc1ccc2sc(-c3ccccc3OC)c(C#Cc3cncn3C)c2c1,?,nt,-24%,nt,-30
CC(=O)c1ccc(NC(=O)c2cc3c([nH]c2=O)CC(c2ccccc2)CC3=O)cc1 (stereo not drawn),nt,11%[46.1 µM],33%,-1%[46.1 µM],8
Cc1ccc(-n2ncc(C(=O)NCCCN3CCCCC3)c2C2CCN(C(=O)OC(C)(C)C)CC2)c(C)c1,nt,nt,-21%,-27%[46.1 µM],-14
C[N+]1(C)[C@@H]2CC[C@H]1CC(OC(=O)C(c1ccccc1)c1ccccc1)C2 (stereo partly drawn),-27%,nt,-1%,nt,-14
COC(=O)c1nn(-c2ccccc2)c2nnc(Cc3ccc(C)cc3)c(=O)n12,-6%,?,-1%,3%,-108*
CCCCNc1c(-c2ccc(SC(C)CC)c(OC)c2)nc2ccc(C)cn12 (stereo not drawn),10µM*,nt,22µM*,nt,-94*
COc1ccc(C(=O)N/N=C/c2ccccc2OC(=O)c2ccccc2)cc1,?,13µM*,61%,?,-97*
COc1cc2oc3ccc(C#Cc4ccc(N)cc4)cc3c(=O)c2cc1OC,13µM*,nt,7%,nt,65
COc1ccc2nc(SCC(O)c3cccc(Br)c3)[nH]c2c1 (stereo not drawn),nt,8%[46.1 µM],18%,6%[46.1 µM],-39
COc1ccc(-c2cn3c(n2)sc2cc(C(=O)NCC(C)c4ccccc4)ccc23)cc1 (stereo not drawn),nt,nt,-10%,-19%[46.1 µM],nt
CCCC(=O)Nc1nc2ccc(S(=O)(=O)N3CCCCC3)cc2s1,?,nt,11%,nt,-28
CCCCCN=c1ccn(Cc2ccccc2)c2ccccc12,nt,nt,40µM*,nt,nt
COc1ccc(-n2c(=S)[nH]c3ccccc3c2=S)cc1,-1%,nt,33%,nt,-64*
O=C(NCc1ccco1)C1CCN(C(=O)c2cc3sccc3n2Cc2ccc(Cl)cc2)CC1,?,12µM*!,nt,?,nt
O=C1OCC2=C1C(c1ccc(F)cc1)c1cc3c(cc1N2)OCO3 (stereo not drawn),?,?,?,?,-93*
CCC(=O)Nc1nnc(S(=O)(=O)N(CC)c2ccc(Cl)cc2)s1,8%,nt,3%,nt,-67*
